HTT-AS act – activators of huntingtin-antisense promoter activity; Potency, µM (highest dose often 57.5 µM), inactives show at the top dose activity change, positive = activation, usual class: activators; HEK293 HTT-AS promoter firefly luciferase reporter, 24 h; response scale: percent change from vehicle, -100% = no light; 0.24% of 48,000 active; further: potency means the concentration at half of the fitted maximal effect; nearly all actives have a fitted effect of over 55% in size
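HEK293 luciferase promoter-reporter cells (2,500/well) plated 24 h, then compounds added at up to 57.5 uM final for 24 h at 37 °C. Firefly luminescence by Dual-Glo, normalized to vehicle (0%) and zero RLU (-100%).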
S16 viability – S16 Schwann cell cytotoxicity; S16 Pmp22-F2sN Schwann cells viability, CellTiter-Glo, 24 h; Potency, µM (top dose mostly 57.5 µM), for the others: at the highest dose activity change, negative = cytotoxicity, hits mostly cytotoxic; 0.48% of 43,000 active; AID 1508642; further: potency means the concentration at half of the fitted maximal effect; on the % scale 0 is the no-effect control and ±100 the full control effect; nearly all actives have a fitted effect of over 65% in size
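S16 Schwann cells carrying the Pmp22-F2sN reporter, seeded in 1536-well format, were exposed to library compounds for 24 h at 37C. Viability was read as CellTiter-Glo luminescence after 15 min at room temperature.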
PMP22 txn – PMP22 gene transcription modulation; S16 Pmp22-F2sN Schwann cells, FLuc/NLuc coincidence luminescence, 24 h; Potency, µM (series often up to 57.5 µM), for inactives: at the top dose activity change, negative = inhibition, most hits filed as inhibitors; 2% of 43,000 active; AID 1508649; active means clear falling dose curves in both reporters; inconclusive means both reporters move, but less clearly or upward; inactive means either reporter flat; the % is the NLuc reporter signal; further: potency means the concentration at half of the fitted maximal effect; on the % scale 0 is the no-effect control and ±100 the full control effect
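Reporter cells (S16 Pmp22-F2sN, 500–1,000 per well) exposed to compounds for 24 h, 37C, 5% CO2; lysis with FLuc read after 10 min, then Stop&Glo and NLuc read after 10 min.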
HTT promoter inh – inhibitors of huntingtin promoter activity | HEK293 HTT promoter firefly luciferase reporter, 24 h | 0.93% of 48,000 active | Potency, µM (doses to about 57.5 µM), for the others: at the highest dose activity change, negative = inhibition, actives largely listed as inhibitors; further: potency means the concentration at half of the fitted maximal effect; nearly all actives have a fitted effect of over 50% in size
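Firefly luciferase readout (Dual-Glo, 10 min RT) after 24 h, 37 °C compound exposure (final up to 57.5 uM) of HEK293 reporter cells cultured 24 h beforehand; PTC124 at 50 uM final as control inhibitor; activity scaled vehicle 0%, zero RLU -100%.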
pS6 MEF inh – reduces mTORC1 signaling in Tsc2 and p53 null MEF cells; 0.78% of 44,000 active; Tsc2-/- p53-/- MEF, phospho-rpS6 immunofluorescence/PI, 24 h; Potency, µM (top dose mostly 38.3 µM), for inactives: at the highest dose activity change, negative = inhibition, actives largely listed as inhibitors;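 further: potency means the concentration at half of the fitted maximal effect; plate controls were DMSO for no effect and rapamycin for full effect; nearly all actives have a fitted effect of over 50% in size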
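Plate MEFs (Tsc2-/-, p53-/-, empty vector) in DMEM/10% FBS; after 24 h add compound, incubate 24 h at 37 degree Celsius; fix in PFA/TX-100, block, stain phospho-rpS6 and 10 uM PI; scan at 488 nm; report % positive cells.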
NLuc saturating – counter-screen for PMP22 expression modulators: NanoLuc inhibition, saturating substrate | shares compounds with PMP22 txn | Secreted NLuc enzyme (filtered S16 cell medium), Nano-Glo luminescence | Potency, µM (top dose mostly 57.5 µM), inactives show top-dose activity change, negative = inhibition, actives largely listed as inhibitors | 4% of 690 active | AID 1508638; further: potency means the concentration at half of the fitted maximal effect; on the % scale 0 is the no-effect control and ±100 the full control effect
NLuc Km ctr – inhibits NanoLuc under Km conditions, PMP22 counter-screen; secreted NLuc enzyme, coelenterazine luminescence, Km conditions; shares compounds with PMP22 txn; 5% of 690 active; Potency, µM (highest dose often 57.5 µM), inactives show at the highest dose activity change, negative = inhibition, hits mostly inhibitors; further: potency means the concentration at half of the fitted maximal effect; on the % scale 0 is the no-effect control and ±100 the full control effect
FLuc counter – counter-screen for PMP22 expression modulators: firefly luciferase inhibition | shares compounds with PMP22 txn | purified P. pyralis FLuc, luminescence, 10 min | Potency, µM (series often up to 57.5 µM), without a hit: at the top dose activity, negative = inhibition, hits mostly inhibitors | 690 tested, under 10 active; further: % of control where 0% means no effect
Target sequence (P08659 whole entry, looked up): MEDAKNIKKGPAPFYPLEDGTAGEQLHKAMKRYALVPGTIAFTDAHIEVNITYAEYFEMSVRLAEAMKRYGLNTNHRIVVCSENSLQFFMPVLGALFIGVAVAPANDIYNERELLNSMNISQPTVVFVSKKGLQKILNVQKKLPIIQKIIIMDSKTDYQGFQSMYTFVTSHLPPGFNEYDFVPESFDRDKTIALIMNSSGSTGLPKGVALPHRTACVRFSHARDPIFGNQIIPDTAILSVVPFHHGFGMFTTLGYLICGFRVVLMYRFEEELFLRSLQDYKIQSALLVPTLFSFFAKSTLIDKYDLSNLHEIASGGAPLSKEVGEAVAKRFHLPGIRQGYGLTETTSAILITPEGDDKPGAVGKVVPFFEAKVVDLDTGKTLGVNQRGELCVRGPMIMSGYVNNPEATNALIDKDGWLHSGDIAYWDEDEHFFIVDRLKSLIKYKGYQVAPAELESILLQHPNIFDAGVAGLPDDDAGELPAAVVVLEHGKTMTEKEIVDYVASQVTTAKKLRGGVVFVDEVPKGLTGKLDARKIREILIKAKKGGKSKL
S16 F2sN tox cnf – confirmation of cytotoxicity in S16 Pmp22-F2sN Schwann cells (luciferase reporters placed in the Pmp22 gene); shares compounds with PMP22 txn; Potency, µM (series often up to 57.5 µM), inactives show at the highest dose activity change, negative = viability loss, hits mostly cytotoxic; 7% of 690 active; S16 Schwann cells viability, CellTiter-Glo ATP luminescence, 24 h; further: potency means the concentration at half of the fitted maximal effect; on the % scale 0 is the no-effect control and ±100 the full control effect
PMP22 txn conf – PMP22 transcription modulation, confirmatory; S16 Schwann cells Pmp22-F2sN, dual luciferase, 24 h; shares compounds with PMP22 txn; 22% of 690 active; Potency, µM (highest dose often 57.5 µM), for inactives: at the highest dose activity change, negative = inhibition, most hits filed as inhibitors; active means clear falling dose curves in both reporters; inconclusive means both reporters move, but less clearly or upward; inactive means either reporter flat; the % is the FLuc reporter signal; further: potency means the concentration at half of the fitted maximal effect
PMP22 prot conf – confirmation of modulators of rat PMP22 protein expression; shares compounds with PMP22 txn; S16 Schwann cells Pmp22-HiBiT, luminescence, 48 h; Potency, µM (titrated, usually from 27.9 µM), for inactives: at the top dose activity change, negative = inhibition, most hits filed as inhibitors; 95 tested, under 10 active; AID 1508647
Target sequence (P25094 whole entry, looked up): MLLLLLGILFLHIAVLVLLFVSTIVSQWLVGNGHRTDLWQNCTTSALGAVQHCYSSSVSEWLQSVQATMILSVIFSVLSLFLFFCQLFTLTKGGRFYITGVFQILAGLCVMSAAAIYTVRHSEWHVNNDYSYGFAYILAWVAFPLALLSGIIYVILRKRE
* = called active by the depositor; ? = inconclusive; · = not tested or not shown; [ ] = remark or other dose. Hits are enriched below; roughly 3.6% of the tested compounds scored in any of these assays. Unless noted, the call rests on the fitted dose curve; in most records, active means well fitted curve in the direction sought with a large enough effect; inconclusive means small, poorly fitted or top-dose-only effect, or another doubt; inactive means no such curve, though single readings can be large; an effect the other way counts as inactive or inconclusive.

SMILES	HTT-AS act	S16 viability	PMP22 txn	HTT promoter inh	pS6 MEF inh	NLuc saturating	NLuc Km ctr	FLuc counter	S16 F2sN tox cnf	PMP22 txn conf	others
Cc1c(Cl)cccc1N1C(N)=C(C#N)C(c2cc(CN3CCOCC3)cs2)C2=C1CCCC2=O (stereo not drawn)	-15.2%	-5.6%	7.23µM*	-17.2%	-2.9%	?	?	-8.5%	-9.9%	-30.6%
COc1cccc(-n2c(SCC(=O)Nc3c(C)cc(C)cc3C)nc3c([nH]c4ccccc43)c2=O)c1	-35.8%	-1.2%	11.9µM*	?	?	-6.3%	-10.6%	3.9%	1.7%	?
C[C@H](NCc1ccc2c(c1)nc(NC(=O)c1ccc(-c3cn[nH]c3)s1)n2CCc1ccccc1)C(C)(C)C	-42.8%	·	·	?	·	·	·	·	·	·
CCc1ccc(NC(=O)CSc2nc3nccnc3c(=O)n2CCc2c[nH]c3ccccc23)cc1	-22.5%	5.3%	?	-9.4%	0.0%	·	·	·	·	·
CCOCCCn1c(=N)c(C(=O)NC2CCCC2)cc2c(=O)n3cccc(C)c3nc21	-4.0%	-3.3%	?	-4.9%	-6.2%	-5.3%	1.1%	0.1%	24.0%	?
COC(=O)c1c(NC(=O)c2cc(OC)c(OC)c(OC)c2Br)sc2c1CCC(C)C2 (stereo not drawn)	15.7%[11.5 µM]	-9.0%	-0.1%	22.3%	-0.5%	·	·	·	·	·
COC(=O)c1c(C)oc2ccc(N(C(=O)c3ccncc3)S(=O)(=O)c3c(C)cc(C)cc3C)cc12	-37.9%	-11.5%	3.77µM*	?	-15.6%	-8.3%	6.1%	10.7%	-7.0%	?
Clc1ccc(-c2noc3ncnc(NC4CCCCC4)c23)cc1	-26.3%	-0.5%	?	?	-0.2%	-8.3%	-1.1%	-3.5%	-9.7%	?
Oc1cc(-c2nc(-c3ccccc3)[nH]c2-c2ccncc2)ccc1Cl	-24.7%	·	·	?	·	·	·	·	·	·
Cc1cccc(-n2c(=O)c3c(c4cc(C)ccc4n3C)n(CC(=O)NCCC3=CCCCC3)c2=O)c1	-8.8%	-0.4%	?	-11.7%	-5.8%	2.2%	12.3%	5.1%	?	17.2µM*	PMP22 prot conf=4.4%
COc1ccc([C@@H]2CC(=O)c3c(O)cc(O[C@@H]4O[C@H](CO[C@@H]5O[C@@H](C)[C@H](O)[C@@H](O)[C@@H]5O)[C@@H](O)[C@H](O)[C@@H]4O)cc3O2)cc1O	-24.9%	·	·	?	·	·	·	·	·	·
CCn1ccc2c(OCC(=O)Nc3ccccc3C(F)(F)F)cccc2c1=O	-34.5%	?	18.9µM*	?	-6.0%	?	?	-7.3%	2.2%	?
Cc1ccc(CCNC(=O)C2CCN(c3nnc(C)c4c(C)n(-c5ccccc5)nc34)CC2)cc1	-12.5%	-0.6%	-20.3%	-26.3%	-0.4%	·	·	·	·	·
COc1ccc(NC(=O)N2CCc3c(sc4c3CCCC4)C2c2ccc(F)cc2)cc1 (stereo not drawn)	-22.2%	?	15.2µM*	?	19.9%	-11.6%	-13.3%	2.1%	?	-30.2%
CCCCc1nc2cc(C=CC(=O)NO)ccc2n1CCN(CC)CC	?	·	·	199.3%	·	·	·	·	·	·
CCCCn1c(=O)c2oc3ccccc3c2n(CC(=O)Nc2ccc(CC)cc2)c1=O	-3.1%	14.4%	14.2µM*	-10.7%	1.0%	-10.2%	5.0%	-11.9%	-3.9%	?
CCOc1ccc(CCNC(=O)c2c(C)oc3ncn(CC(C)C)c(=O)c23)cc1	-10.0%	2.0%	20µM*	0.6%	4.8%	?	1.7%	?	2.2%	-32.2%
COc1ccc(C2CC(=O)N(CC(=O)Nc3ccc(C)c(Cl)c3)c3ccccc3S2)cc1OC (stereo not drawn)	-20.7%	-0.5%	-43.8%	-29.2%	-1.9%	·	·	·	·	·
CC(C)(C)OC(=O)CN(Cc1ccc(Cl)cc1)Cc1ccc([N+](=O)[O-])s1	-14.1%	·	·	-6.1%	·	·	·	·	·	·
CCCCn1c(=O)n(Cc2ccccc2F)c(=O)c2[nH]c(Cc3ccc(NC(C)=O)cc3)nc21	-25.8%	·	·	?	·	·	·	·	·	·
CC1=Nc2cc(C(=O)NC(C)C)ccc2Sc2ccc(C)cc21	-33.3%	-19.3%	?	?	?	·	·	·	·	·
O=C(CSc1ncc2c(n1)-c1ccccc1N(Cc1ccc(F)cc1)S2(=O)=O)NCCc1ccccc1	7.6%	3.8%	17.8µM*	-8.3%	2.9%	-0.5%	1.6%	6.6%	?	?
C[C@](Cc1c[nH]c2ccccc12)(NC(=O)OC1C2CC3CC(C2)CC1C3)C(=O)NC[C@H](NC(=O)CCC(=O)O)c1ccccc1 (stereo partly drawn)	-12.4%	·	·	26.3%	·	·	·	·	·	·
Cc1cccc(CNC(=O)c2cnc3sc(N4CCCCCC4)nn3c2=O)c1	-10.9%	3.6%	?	-5.3%	-2.8%	-1.4%	4.4%	2.6%	23.3%	-5.4%
Cc1cccc(NC(=O)c2sc3nc4c(cc3c2N)CCCCCC4)c1C	-27.6%	16.7%	?	?	?	-7.0%	-2.0%	-7.3%	-0.3%	-39.8%
COc1ccc(-n2c(SCc3nc(-c4ccc(Cl)cc4)no3)nnc2-c2ccncc2)cc1	-10.3%	?	?	-5.3%	6.3%	·	·	·	·	·
NC(=O)C1(N2CCCCC2)CCN(CCCN2c3ccccc3CCc3ccc(Cl)cc32)CC1	-37.8%	·	·	?	·	·	·	·	·	·
COc1cc(NC(=O)N2CCC(CN3CCOCC3)CC2)cc(OC)c1OC	-1.4%	14.1%	-46.4%	-15.5%	-7.6%	-7.0%	0.8%	-6.5%	1.8%	7.1%
Cc1cccc(NC(=O)C2CCCN(c3nnc(-n4c(C)ccc4C)s3)C2)c1C (stereo not drawn)	-15.9%	-1.8%	16µM*	-29.8%	-3.1%	?	-6.5%	-2.8%	0.9%	?

From PubChem
